Bioassay records: PubChem, National Center for Advancing Translational Sciences (NCATS)
S2 tox – cell viability loss in ATXN counter-screen; AID 651635; S2 cells (HEK-293 line with an ATXN2-luciferase reporter) viability, CellTiter-Fluor protease fluorescence, 24 h; Potency, µM (doses to about 56.7 µM), usual class: cytotoxic; hit rate 0.49% among 400,000; further: nearly all actives have a fitted effect of over 40% in size
ATXN2 expr inh – ATXN2 expression inhibition; HEK-293 ATXN2-luciferase reporter, luminescence, 24 h; AID 1745845; Potency, µM (titrated, usually from 57 µM), most hits filed as inhibitors; hit rate 0.72% among 360,000; further: nearly all actives have a fitted effect of over 55% in size
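qHTS (up to 57 uM final) was run with 24 h compound exposure of reporter cells at 37 °C. Each well was multiplexed: SteadyGlo luminescence measured ATXN2-luciferase expression after a fluorogenic Gly-Phe-AFC viability readout (25 uM final).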
HT1080 IDH1KD tx – toxicity to HT-1080 IDH1 knockdown cells (counter line); Potency, µM (top dose mostly 46.1 µM), usual class: cytotoxic; AID 686971; HT-1080 IDH1 knockdown viability, ATP luminescence, 48 h; hit rate 2% among 360,000
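Viability of IDH1-knockdown HT-1080 fibrosarcoma cells was assessed by CellTiter-Glo after 48 h at 37 °C with titrated compound; concentration-effect curves were classified by fit quality and response size.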
TGFb inhibitor – TGF-b pathway inhibition; HepG2 CAGA-GFP TGF-b/SMAD3 reporter, GFP fluorescence, 18 h; TGF-beta stimulated, 500 pg/mL final; Potency, µM (doses to about 46.1 µM), actives largely listed as inhibitors; hit rate 1.2% among 410,000; AID 588855; further: nearly all actives have a fitted effect of over 65% in size
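Inhibition was scored as loss of TGF-beta-induced (500 pg/mL final, 18 hours, 37 degrees C) GFP in HEPG2 cells carrying a CAGA-GFP reporter, in DMEM with 1% FBS. Well GFP was summed per cell; Activity was normalised to unstimulated and stimulated DMSO wells, then concentration-response fitting.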
HT1080NT lethal – kills 2HG-producing HT-1080-NT fibrosarcoma cells; HT-1080-NT fibrosarcoma viability, CellTiter-Glo ATP luminescence, 48 h; Potency, µM (series often up to 46.1 µM), hits mostly cytotoxic; hit rate 1.6% among 360,000;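 further: NT is the 2HG producing partner of a matched IDH1 knockdown line; nearly all actives have a fitted effect of over 55% in size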
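Luminescent CellTiter-Glo readout after 48 hours of compound exposure at 37 degrees C defined viability of HT-1080-NT cells. Activity was normalized to DMSO wells and cell-free media wells; concentration-response curves were fitted and assigned curve classes.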
HepG2 viability – kills HepG2 cells in TGF-b inhibitor counter-screen; HepG2 CAGA-GFP viability, ATP luminescence, 18 h; Potency, µM (titrated, usually from 46.1 µM), actives largely listed as cytotoxic; hit rate 0.76% among 410,000; AID 588856
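HepG2 CAGA-GFP cells (1000/well, DMEM with 1% FBS) received compound, then TGF-beta at 500 pg/mL final, and were incubated 18 hours at 37 degrees C. Viability was read by CellTiter-Glo luminescence. Media-only wells were set as complete cell-killing and DMSO as no toxicity.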
A number is an active result; [ ] = another dose, or the depositor's remark. The list is not random: actives were taken first. Their share in the collection is about 3.9%. The call rests on the fitted dose curve; in most records, active means well fitted curve in the direction sought with a large enough effect; inconclusive means small, poorly fitted or top-dose-only effect, or another doubt; inactive means no such curve, though single readings can be large; an effect the other way counts as inactive or inconclusive.

For COc1ccc(CC(=O)N2N=C(c3ccncc3)CC2(O)C(F)(F)F)cc1 (stereo not given) the results were S2 tox inconclusive, HT1080 IDH1KD tx 9.2µM, TGFb inhibitor inactive, HT1080NT lethal 15µM and HepG2 viability inactive.
`CCc1ccc(NC(=O)Cn2c(=O)n(CCCCC(=O)NCCc3ccc(Cl)cc3)c(=O)c3ccccc32)cc1` gave S2 tox inactive, ATXN2 expr inh inactive, TGFb inhibitor inactive and HepG2 viability inactive.
Screening Cc1ccc(O)c(NC(=O)c2ccc(Br)c(S(=O)(=O)N3CCCCC3)c2)c1 returned S2 tox inconclusive, ATXN2 expr inh inconclusive, TGFb inhibitor inconclusive and HepG2 viability 14µM.
Screening S=C1NCN(Cc2cccnc2)CN1Cc1ccccc1 returned S2 tox inactive, ATXN2 expr inh inactive, HT1080 IDH1KD tx inactive, TGFb inhibitor inactive, HT1080NT lethal inactive and HepG2 viability inactive.
CCOc1ccc(S(=O)(=O)NCC(c2cccs2)S(=O)(=O)c2ccc(C)cc2)cc1 (stereo not given) was read as TGFb inhibitor 5µM and HepG2 viability inactive.
`CN(C)c1ccc2nc3c(=O)[nH]c(=O)nc-3n(CC(O)C(O)C(O)CO)c2c1` (stereo not given) gave S2 tox 13µM, HT1080 IDH1KD tx inactive, TGFb inhibitor inactive, HT1080NT lethal inactive and HepG2 viability inactive.
`CCOC(=O)N1CCN(C2=C(NS(=O)(=O)c3ccc(C)cc3)C(=O)c3ccccc3C2=O)CC1` gave S2 tox 32µM, HT1080 IDH1KD tx inconclusive, TGFb inhibitor 22µM, HT1080NT lethal inconclusive and HepG2 viability inactive.
For NC(=O)[C@@H]1CCCN1C(=O)CCN1Cc2ccccc2OC(c2ccccc2F)C1 (stereo not given in full) the results were S2 tox inactive.
CCOC(=O)[C@@H]1[C@H]2COc3ccc(Br)cc3[C@@H]2N2C(=O)N(c3ccc(Br)cc3)C(=O)[C@]12C was read as S2 tox inactive, ATXN2 expr inh inactive, HT1080 IDH1KD tx inactive, TGFb inhibitor 7.08µM, HT1080NT lethal inactive and HepG2 viability inactive.
`COc1ccc(C(=O)Nc2nc3n(n2)C(c2ccc(F)cc2)C=C(c2ccc(Cl)cc2)N3)cc1` (stereo not given) gave ATXN2 expr inh inactive, TGFb inhibitor inactive and HepG2 viability inactive.
`O=C(/C=C/c1ccccc1)NNC(=O)C1CC1` gave S2 tox inactive, ATXN2 expr inh inactive, HT1080 IDH1KD tx inactive, TGFb inhibitor 14µM, HT1080NT lethal inactive and HepG2 viability inactive.
For Brc1cccc[n+]1CCCC[n+]1ccccc1Br the results were TGFb inhibitor inactive and HepG2 viability inactive.
For CC(C)CN(CC(C)C)S(=O)(=O)c1ccc(C(=O)Nc2sc3c(c2C(N)=O)CCN(C(C)C)C3)cc1 the results were ATXN2 expr inh inconclusive, TGFb inhibitor inactive and HepG2 viability 11µM.
Screening CCc1ccc2c(c1)C1(NN=C(c3ccc(C)cc3)S1)C(=O)N2 (stereo not given) returned S2 tox inconclusive, ATXN2 expr inh inconclusive, HT1080 IDH1KD tx 21µM, TGFb inhibitor 16µM, HT1080NT lethal inconclusive and HepG2 viability inactive.
Screening Cc1cccc(Cn2cnc3c(cnn3C(C)(C)C)c2=O)c1F returned TGFb inhibitor inactive and HepG2 viability inactive.
Screening Cc1c(C)c2c(c(C)c1OC(=O)CCC(=O)OCCO)CC[C@@](C)(CCC[C@H](C)CCC[C@H](C)CCCC(C)C)O2 returned S2 tox inconclusive and ATXN2 expr inh inactive.
CCOc1ccccc1C(=O)N(Cc1ccc(N(C)C)cc1)Cc1ccco1 was read as HepG2 viability inactive.
`CCc1ccccc1OCC(=O)OCC(=O)Nc1cc(C)on1` gave S2 tox inactive, ATXN2 expr inh inactive, HT1080 IDH1KD tx inactive, TGFb inhibitor inactive, HT1080NT lethal inactive[9.24 µM] and HepG2 viability 3.2µM.
`CCN(CC)c1ccc(NC(=O)CSc2nc(C3CC3)nc3ccccc23)cc1C` gave S2 tox inactive, ATXN2 expr inh inactive, HT1080 IDH1KD tx 6.5µM, TGFb inhibitor inactive, HT1080NT lethal 9.2µM and HepG2 viability inactive.
Screening O=C(CS)Nc1ccc2ccccc2c1 returned S2 tox inactive, ATXN2 expr inh inactive, HT1080 IDH1KD tx 20.6µM, TGFb inhibitor inactive, HT1080NT lethal 20.6µM and HepG2 viability inactive.
Cc1cc(NC(=O)CSc2nnc(-c3c[nH]c4ccccc34)n2-c2ccc(Cl)cc2)no1 was read as S2 tox inconclusive, ATXN2 expr inh inactive, HT1080 IDH1KD tx 11µM, TGFb inhibitor inactive, HT1080NT lethal inactive and HepG2 viability inactive.
`CC1CN(CC(=O)NCCc2ccncc2)Cc2ccccc2O1` (stereo not given) gave S2 tox inactive.
O=C1c2cccc3cccc(c23)C(=O)C1(O)O was read as ATXN2 expr inh inconclusive, HT1080 IDH1KD tx 18µM, TGFb inhibitor inconclusive, HT1080NT lethal inconclusive and HepG2 viability inactive.
Cc1ccc(Cc2cnc(NC(=O)/C(C#N)=C/c3ccc(-c4ccc([N+](=O)[O-])cc4)o3)s2)cc1 was read as ATXN2 expr inh 15.8µM, HT1080 IDH1KD tx inactive, TGFb inhibitor inactive, HT1080NT lethal inactive and HepG2 viability inactive.
CC[C@@]1(C(=O)OC)N[C@H](CN(C)C(=O)Nc2ccc(C(F)(F)F)cc2)[C@@H]2C(=O)N(Cc3ccccc3)C(=O)[C@@H]21 was read as S2 tox inactive, ATXN2 expr inh inactive, HT1080 IDH1KD tx inactive, TGFb inhibitor inactive, HT1080NT lethal inactive and HepG2 viability inactive.
`CCN(CC)CCOC(=O)c1ccc(NC(=O)c2cn(-c3ccccc3)nc2-c2cccs2)cc1` gave S2 tox inactive, ATXN2 expr inh inactive[11.3 µM], HT1080 IDH1KD tx inconclusive, TGFb inhibitor inconclusive, HT1080NT lethal 21µM and HepG2 viability inactive.
Screening Cc1cc(C)cc(NS(=O)(=O)c2ccc3[nH]cc(C(=O)NC4CCCCC4)c(=O)c3c2)c1 returned S2 tox inconclusive, ATXN2 expr inh inconclusive, TGFb inhibitor inconclusive and HepG2 viability 11.2µM.
